Data from the supplement of paper PMC13380429.

Experiments:
[1] = tested on: Vero E6 infected with SARS-CoV-2; experiment: morphology score (similarity to uninfected cells); higher = more like uninfected cells; settings: 24 h
[2] = tested on: Vero E6 infected with SARS-CoV-2; experiment: SARS-CoV-2 infection rate relative to infected DMSO; higher = more infection, active = 60 or less; settings: 24 h

SMILES | morphology score [1] | SARS-CoV-2 infection rate [2]
O=C1CN(/N=C/c2ccc(-c3ccc([N+](=O)[O-])cc3)o2)C(=O)N1 [dantrolene] (10 µM) | 0.0672 | 110% (inactive)
COc1cc(/C=C/C(N)=O)cc(OC)c1OC [cintriamide] (10 µM) | -0.0883 | 110% (inactive)
CC(C)NC(=N)NC(=N)Nc1ccc(Cl)cc1 [proguanil] (10 µM) | -0.0553 | 112% (inactive)
OC[C@H]1O[C@@H](n2cnc3c(N[C@H]4CCC[C@@H]4O)ncnc32)[C@H](O)[C@@H]1O (10 µM) | 0.227 | 100% (inactive)
c1nc(CC2CCNCC2)c[nH]1 [immepip] (10 µM) | 0.0471 | 101% (inactive)
CC1CCN(CCCC(=O)c2ccc(F)cc2)CC1 [melperone] (10 µM) | 0.389 | 80.5% (inactive)
CCC(CC)COC(=O)[C@H](C)N[P@](=O)(OC[C@H]1O[C@@](C#N)(c2ccc3c(N)ncnn23)[C@H](O)[C@@H]1O)Oc1ccccc1 [Remdesivir] (10 µM) | 0.761 | 26% (active)
O=C(NC(Cc1cc(=O)[nH]c2ccccc12)C(=O)O)c1ccc(Cl)cc1 (stereo unspecified) [rebamipide] (10 µM) | 0.0758 | 104% (inactive)
Cn1c(-c2ccccc2)nnc1S(C)(=O)=O (10 µM) | 0.268 | 86.5% (inactive)
O=C(CCCCCCCn1cc(-c2cccnc2)nn1)Nc1ccccc1-c1ccccc1 (0.833333 µM) | -0.143 | 114% (inactive)
C=CC(=O)Nc1cccc(Nc2nc(Nc3ccc(Oc4ccnc(C(=O)NC)c4)cc3)ncc2F)c1 (0.833333 µM) | 0.147 | 110% (inactive)
CC1=C(CC(=O)O)c2cc(F)ccc2/C1=C\c1ccc(S(C)(=O)=O)cc1 [exisulind] (10 µM) | 0.0955 | 109% (inactive)
CN1C2C=C(c3sccc3Br)CC1CC2 (stereo unspecified) (10 µM) | 0.427 | 69.5% (inactive)
CSc1ccccc1Nc1nc(N2CCNCC2)nc2c(NCC3CC3)ncnc12 (0.833333 µM) | 0.166 | 101% (inactive)
Cc1cc(C(C)(C)CC(C)(C)C)ccc1OCCOCC[N+](C)(C)Cc1ccccc1 [methylbenzethonium-chloride] (10 µM) | -0.0681 | 101% (inactive)
CC(C)(S)C(=O)N[C@@H](CS)C(=O)O [bucillamine] (10 µM) | -0.0447 | 107% (inactive)
CC(=C(CCOC(=O)C(C)C)SSC(CCOC(=O)C(C)C)=C(C)N(C=O)Cc1cnc(C)nc1N)N(C=O)Cc1cnc(C)nc1N (stereo in doubt) [sulbutiamine] (10 µM) | 0.0249 | 100% (inactive)
CCOC(=O)c1ccccc1OC(=O)CCCCCCCC(=O)Oc1ccccc1C(=O)OCC (10 µM) | 0.166 | 100% (inactive)
CCCC(C)C1(CC)C(=O)NC(=O)NC1=O (stereo unspecified) [pentobarbital] (10 µM) | 0.0334 | 100% (inactive)
C[C@@H](O[C@H]1OCCN(Cc2nn[nH]c2CN(C)C)[C@H]1c1ccc(F)cc1)c1cc(C(F)(F)F)cc(C(F)(F)F)c1 (10 µM) | 0.43 | 58% (active)
COc1cc(N)c(Cl)cc1C(=O)OCCCN1CCCCC1 (10 µM) | 0.0833 | 100% (inactive)

SMILES | morphology score [1] | SARS-CoV-2 infection rate [2]
C#C[C@]1(O)CC[C@H]2[C@@H]3CCC4=CC(=O)CC[C@@H]4[C@H]3CC[C@@]21C [Norethindrone (Norethisterone)] (10 µM) | -0.0201 | 112% (inactive)
O=C(O)c1cc(=O)c2ccccc2[nH]1 [kynurenic-acid] (10 µM) | 0.122 | 97% (inactive)
Oc1cc(O)cc(O)c1 [phloroglucin] (10 µM) | -0.0825 | 114% (inactive)
CCOC(=O)c1ccc(O)cc1 [ethyl-paraben] (10 µM) | -0.0381 | 104% (inactive)
CCOC(=O)N1CCC(=C2c3ccc(Cl)cc3CCc3cccnc32)CC1 [loratadine] (10 µM) | 0.221 | 90% (inactive)
NS(=O)(=O)c1ccc(NC(=O)Nc2ccc(F)cc2)cc1 (10 µM) | 0.0694 | 108% (inactive)
C=CCn1c(=O)c2cnc(Nc3ccc(N4CCN(C)CC4)cc3)nc2n1-c1cccc(C(C)(C)O)n1 (10 µM) | -0.0169 | 96% (inactive)
CCOCc1cc(OC)c(-c2ccc(C[C@H](NC(=O)c3c(F)cccc3F)C(=O)O)cc2)c(OC)c1 [firategrast] (10 µM) | -0.05 | 105% (inactive)
CCCCOc1ccc(CC(=O)NO)cc1 [bufexamac] (10 µM) | 0.234 | 94% (inactive)
N[C@@H](CCNCc1ccc(Cl)cc1)C(=O)N1CCCCC1 (10 µM) | -0.159 | 107% (inactive)
COc1ccnc2[nH]cc(C(=O)C(=O)N3CCN(C(=O)c4ccccc4)C[C@H]3C)c12 (10 µM) | -0.0708 | 99% (inactive)
CC1=CC(=C(c2ccc(N)cc2)c2ccc(N)cc2)C=CC1=N [basic-fuchsin] (0.833333 µM) | 0.163 | 97.5% (inactive)
c1ccc(OCc2ccc(CCCN3CCOCC3)cc2)cc1 [fomocaine] (10 µM) | -0.0235 | 106% (inactive)
Cc1ccccc1C(OCCN(C)C)c1ccccc1 (stereo unspecified) [orphenadrine] (10 µM) | 0.316 | 87% (inactive)
CC(C)(C)c1ccc(-c2nc3ccccc3[nH]2)cc1 (10 µM) | 0.557 | 64% (inactive)
C=C[C@@]1(C)CC(=O)[C@]2(O)[C@@]3(C)[C@@H](O)CCC(C)(C)[C@@H]3[C@H](O)[C@H](OC(C)=O)[C@@]2(C)O1 [colforsin] (10 µM) | 0.455 | 83% (inactive)
CCC[C@@H]1C[C@@H](C(=O)N[C@@H]([C@H]2O[C@H](SC)[C@H](OP(=O)(O)O)[C@@H](O)[C@H]2O)[C@H](C)Cl)N(C)C1 [Clindamycin phosphate] (10 µM) | -0.0234 | 107% (inactive)
COc1cc(/C=C/C(=O)O)ccc1O [ferulic-acid] (10 µM) | -0.0443 | 110% (inactive)
Cc1ccc(S(=O)(=O)Cc2nc(-c3ccc(C(=O)NCc4cccnc4)cc3)oc2C)cc1 (0.833333 µM) | -0.146 | 93% (inactive)
CN(Cc1cnc2nc(N)nc(N)c2n1)c1ccc(C(=O)N[C@@H](CCC(=O)O)C(=O)O)cc1 [methotrexate] (10 µM) | -0.183 | 100% (inactive)
CCN(CC)CCOc1ccccc1C(=O)CCc1ccccc1 [etafenone] (10 µM) | 0.151 | 97.5% (inactive)

SMILES | morphology score [1] | SARS-CoV-2 infection rate [2]
C[C@]12CC[C@@H]3c4ccc(OC(=O)c5ccccc5)cc4CC[C@H]3[C@@H]1CC[C@@H]2O [estradiol-benzoate] (10 µM) | -0.19 | 111% (inactive)
CN1CCC(=C2c3ccccc3CCn3c(C=O)cnc32)CC1 [alcaftadine] (10 µM) | 0.0541 | 93.5% (inactive)
NC(=O)c1nc(F)cnc1O [favipiravir] (10 µM) | 0.0924 | 104% (inactive)
O=C(O)P(=O)(O)O [foscarnet] (10 µM) | 0.202 | 98% (inactive)
Cc1cccc(C)c1NC(=O)CN1CCCCCC1 [pincainide] (10 µM) | 0.00868 | 106% (inactive)
CCCCOC(=O)c1cc2c(cn1)[nH]c1ccccc12 [beta-CCB] (10 µM) | 0.156 | 94% (inactive)
Cc1cccc(-c2n[nH]cc2-c2ccc(F)c(-c3cnn(CCO)c3)c2)n1 (10 µM) | 0.148 | 104% (inactive)
CC(=O)OCC(=O)[C@@]1(O)CC[C@H]2[C@@H]3CCC4=CC(=O)CC[C@]4(C)[C@H]3[C@@H](O)C[C@@]21C [hydrocortisone-acetate] (10 µM) | -0.00868 | 110% (inactive)
COc1ccc(Nc2ccn(-c3ccccc3)n2)cc1 (10 µM) | 0.166 | 87.5% (inactive)
C[C@@H]([C@@H](O)c1ccc(O)cc1)N1CCC(O)(c2ccccc2)CC1 [traxoprodil] (10 µM) | -0.037 | 108% (inactive)
OC[C@@H](O)[C@@H](O)[C@H](O)[C@@H](O)CO [sorbitol] (10 µM) | -0.0534 | 110% (inactive)
CCCN(CCC)[C@H]1CCc2cccc(O)c2C1 [8-hydroxy-DPAT] (10 µM) | 0.0607 | 98.5% (inactive)
Cc1cc([C@@H](C)Nc2ccccc2C(=O)O)c2nc(N3CCOCC3)cc(=O)n2c1 (10 µM) | -0.0702 | 105% (inactive)
O=C(O)c1ccc(NC(=O)[C@H](Cc2ccc(O)cc2)NC(=O)c2ccccc2)cc1 [bentiromide] (10 µM) | 0.211 | 106% (inactive)
CCC(=O)O[C@@H](O[P@@](=O)(CCCCc1ccccc1)CC(=O)N1C[C@H](C2CCCCC2)C[C@H]1C(=O)O)C(C)C [fosinopril] (10 µM) | -0.0286 | 104% (inactive)
O=C(/C=C/c1ccc(CN(CCO)CCc2c[nH]c3ccccc23)cc1)NO [dacinostat] (0.833333 µM) | 0.00104 | 104% (inactive)
NC1(Cc2ccc(Cl)cc2)CCN(c2ncnc3[nH]ccc23)CC1 (0.833333 µM) | 0.535 | 99.5% (inactive)
C[C@@H]1C[C@H]2[C@@H]3CCC4=CC(=O)C=C[C@]4(C)[C@@]3(F)[C@@H](O)C[C@]2(C)[C@@]1(O)C(=O)COP(=O)(O)O (10 µM) | 0.0439 | 99% (inactive)
NC(=O)N/N=C/c1ccc(Oc2ccc(F)cc2)cc1 (10 µM) | -0.137 | 112% (inactive)
COc1ccc(CN(CCN(C)C)c2ncccn2)cc1 [thonzylamine] (10 µM) | 0.0251 | 110% (inactive)
CN(C)C(=O)c1ccc(S(=O)(=O)c2ccc(NC(=O)[C@@](C)(O)C(F)(F)F)c(Cl)c2)cc1 (10 µM) | 0.28 | 104% (inactive)
